This note sets out measurements from the antibiotic and cytotoxicity screens of Wong et al. (2023).

In all, about 39,000 compounds went through this assay and about 1,500 (3.8%) were called active. Many of the other results were omitted from the sample, so actives are more common in it than they were.

In this assay the test system is HSkMC (human skeletal muscle cells). As to the kind of experiment: cytotoxicity call (relative viability < 0.9). As to conditions: 10 µM.
With `COc1ccc(NC(=O)Nc2cccc3c2O[C@@H](CN(C)Cc2ccc(-c4ccccc4)cc2)[C@H](C)CN([C@@H](C)CO)C3=O)cc1`, the cytotoxicity call is “inactive”.

Take `COc1ccc(S(=O)(=O)N(C)C[C@H]2OCCCC[C@@H](C)Oc3ccc(NC(=O)Nc4ccc(C(F)(F)F)cc4)cc3C(=O)N([C@@H](C)CO)C[C@@H]2C)cc1`: the cytotoxicity call was “active”.

Turning to `Cc1ccc(S(=O)(=O)Nc2ccc3c(c2)CC(=O)N([C@@H](C)CO)C[C@@H](C)[C@H](CN(C)Cc2ccc(C(F)(F)F)cc2)O3)cc1`, the cytotoxicity call is “inactive”.

Turning to `C[C@@H]1CN([C@@H](C)CO)C(=O)c2cccc(NC(=O)CCCCCC(=O)Nc3ccccc3N)c2O[C@@H]1CN(C)Cc1ccccc1`, the cytotoxicity call was “inactive”.

With `C[C@@H]1CCCCO[C@@H](CN(C)S(=O)(=O)c2cn(C)cn2)[C@@H](C)CN([C@@H](C)CO)C(=O)c2cc(NS(=O)(=O)c3cccs3)ccc2O1`, the cytotoxicity call is “inactive”.

On to `COc1ccc(NC(=O)Nc2ccc3c(c2)C(=O)N([C@@H](C)CO)C[C@H](C)[C@H](CN(C)Cc2ccc4c(c2)OCO4)OCCCC[C@H](C)O3)cc1`, for which the cytotoxicity call was “active”.

Turning to `COc1ccc(NC(=O)Nc2ccc3c(c2)C(=O)N([C@H](C)CO)C[C@H](C)[C@@H](CN(C)Cc2ccc(Cl)c(Cl)c2)OCCCC[C@@H](C)O3)cc1`, the cytotoxicity call was “inactive”.

For the compound `COc1ccccc1-c1cccc(-c2nc(C(=O)Nc3nccs3)cc3c2[C@@H](CCO)N(C(=O)CC2CC2)C3)c1`, the cytotoxicity call was “inactive”.

For the compound `C[C@@H]1CCCCO[C@@H](CN(C)CC2CCCCC2)[C@H](C)CN([C@H](C)CO)C(=O)c2cc(NC(=O)Nc3ccc(C(F)(F)F)cc3)ccc2O1`, the cytotoxicity call is “active”.

As for `C[C@@H]1CCCCO[C@H](CN(C)S(=O)(=O)c2cccs2)[C@H](C)CN([C@@H](C)CO)C(=O)c2cc(NC(=O)Nc3ccc(C(F)(F)F)cc3)ccc2O1`, the cytotoxicity call is “active”.

Consider `Cn1cnc(CCNC(=O)C[C@H]2CC[C@H]3[C@@H](COC[C@H](O)CN3C(=O)Nc3ccc(C(F)(F)F)cc3)O2)c1`, for which the cytotoxicity call is “inactive”.

Take `Cc1noc(C)c1NC(=O)Nc1ccc2c(c1)CC(=O)N([C@H](C)CO)C[C@H](C)[C@H](CN(C)S(=O)(=O)c1ccccc1)O2`: the cytotoxicity call is “inactive”.

As for `COc1ccc(CN(C)C[C@H]2Oc3c(NC(=O)C4CCOCC4)cccc3C(=O)N([C@H](C)CO)C[C@@H]2C)cc1`, the cytotoxicity call was “inactive”.

`C[C@H](CO)N1C[C@H](C)[C@H](CN(C)S(=O)(=O)c2ccccc2)OCCCC[C@H](C)Oc2ccc(NS(C)(=O)=O)cc2C1=O`: the cytotoxicity call is “inactive”.

Regarding `COc1ccc(S(=O)(=O)N(C)C[C@@H]2Oc3ccc(NC(=O)Nc4cccc5c4CCCC5)cc3CC(=O)N([C@@H](C)CO)C[C@@H]2C)cc1Cl`, the cytotoxicity call is “inactive”.

On to `C[C@H](CO)N1C[C@H](C)[C@H](CN(C)C(=O)Nc2ccc(C(F)(F)F)cc2)Oc2c(NC(=O)Nc3cccc4ccccc34)cccc2C1=O`, for which the cytotoxicity call is “inactive”.

For `COc1ccc(C(=O)NCC(=O)O)cc1`, the cytotoxicity call was “inactive”.

`C[C@@H]1CN([C@H](C)CO)S(=O)(=O)c2ccc(-c3ccccc3F)cc2O[C@H]1CN(C)Cc1cncnc1`: the cytotoxicity call was “inactive”.

As to `C[C@@H]1CN([C@@H](C)CO)C(=O)c2cccc(NC(=O)Nc3cccc4ccccc34)c2O[C@H]1CN(C)C(=O)Nc1ccccc1`, the cytotoxicity call is “active”.

Regarding `C[C@H](CO)N1C[C@H](C)[C@H](CN(C)Cc2ccc(-c3ccccc3)cc2)Oc2ccc(NC(=O)Nc3ccc(F)cc3)cc2C1=O`, the cytotoxicity call was “inactive”.

Take `C[C@@H]1CN([C@@H](C)CO)C(=O)c2cc(NC(=O)NC3CCCCC3)ccc2O[C@@H](C)CCCCO[C@@H]1CN(C)C(=O)Nc1ccc2c(c1)OCO2`: the cytotoxicity call was “inactive”.

With `N[C@@H]1CC[C@@H](CCn2cc(-c3cccc(F)c3)nn2)O[C@H]1CO`, the cytotoxicity call was “inactive”.

With `C[C@@H]1CCCCO[C@@H](CN(C)C(=O)Nc2ccc(C(F)(F)F)cc2)[C@@H](C)CN([C@H](C)CO)C(=O)c2cc(NC(=O)Cc3ccccc3)ccc2O1`, the cytotoxicity call is “inactive”.

`CC(C)NC(=O)Nc1ccc2c(c1)CC(=O)N([C@H](C)CO)C[C@H](C)[C@H](CN(C)S(=O)(=O)c1cn(C)cn1)O2`: the cytotoxicity call is “inactive”.

In the case of `Cc1ccc(-c2ccc3c(c2)O[C@@H](CN(C)C(=O)NC(C)C)[C@H](C)CN([C@H](C)CO)S3(=O)=O)cc1`, the cytotoxicity call is “inactive”.

Regarding `CCc1nc2ccccc2c(C(=O)Nc2cccc(Cl)c2)c1C`, the cytotoxicity call was “inactive”.

In the case of `Cc1ccccc1S(=O)(=O)N1C[C@@H](O)COC[C@@H]2O[C@H](CC(=O)N3CCOCC3)CC[C@H]21`, the cytotoxicity call was “inactive”.

For the compound `C[C@H]1CN([C@@H](C)CO)C(=O)c2cc(NC(=O)Nc3cccc4ccccc34)ccc2O[C@@H]1CN(C)Cc1ccc(-c2ccccc2)cc1`, the cytotoxicity call is “active”.

In the case of `CCC(C)C1OC2(C=CC1C)CC1CC(CC=C(C)C(OC3CC(OC)C(OC4CC(OC)C(NC(C)=O)C(C)O4)C(C)O3)C(C)C=CC=C3COC4C(O)C(C)=CC(C(=O)O1)C34O)O2` (configuration not stated), the cytotoxicity call was “inactive”.

On to `C[C@@H]1CCCCO[C@H](CN(C)C(=O)Cc2ccccc2)[C@H](C)CN([C@@H](C)CO)C(=O)c2cc(NS(=O)(=O)c3cccs3)ccc2O1`, for which the cytotoxicity call was “inactive”.

On to `C[C@@H]1CN([C@@H](C)CO)C(=O)c2cccc(NC(=O)c3cnccn3)c2O[C@@H]1CN(C)CC1CCCCC1`, for which the cytotoxicity call is “inactive”.

`C[C@@H]1CN([C@@H](C)CO)C(=O)Cc2cc(NC(=O)Nc3ccc(C(F)(F)F)cc3)ccc2O[C@@H]1CN(C)Cc1ccc(Oc2ccccc2)cc1`: the cytotoxicity call was “active”.

Consider `C[C@@H]1CN([C@H](C)CO)S(=O)(=O)c2ccc(C#CC3CCCC3)cc2O[C@H]1CN(C)C(=O)Cc1ccncc1`, for which the cytotoxicity call was “inactive”.

For the compound `Cc1ccc(S(=O)(=O)Nc2ccc3c(c2)CC(=O)N([C@H](C)CO)C[C@@H](C)[C@@H](CN(C)Cc2ccc(Oc4ccccc4)cc2)O3)cc1`, the cytotoxicity call was “inactive”.

In the case of `O=C(C[C@H]1CC[C@H]2[C@@H](COC[C@H](O)CN2C(=O)c2cccnc2)O1)NCc1ccc(-c2ccccc2)cc1`, the cytotoxicity call was “inactive”.

Turning to `C[C@H]1CCCCO[C@@H](CN(C)C(=O)Nc2cccc3ccccc23)[C@@H](C)CN([C@@H](C)CO)C(=O)c2cc(NS(=O)(=O)c3cccs3)ccc2O1`, the cytotoxicity call was “inactive”.

For `CO[C@@H]1CN(C)C(=O)c2ccc(NS(C)(=O)=O)cc2OC[C@@H](C)N(S(=O)(=O)CC(F)(F)F)C[C@H]1C`, the cytotoxicity call is “inactive”.

Take `C=CCC[C@@H](Cc1ccc(F)cc1)C(=O)OC[C@H](Cc1c[nH]c2ccccc12)NC(=O)[C@@H](CC=C)CC(=O)N[C@H](CO)Cc1ccccc1`: the cytotoxicity call is “inactive”.

Take `C[C@H](CO)N1C[C@H](C)[C@H](CN(C)Cc2ccc(C(F)(F)F)cc2)Oc2ccc(NC(=O)Nc3ccc(C(F)(F)F)cc3)cc2C1=O`: the cytotoxicity call is “active”.

With `C[C@H]1CN([C@@H](C)CO)C(=O)c2cccc(NS(=O)(=O)c3ccc(Cl)cc3)c2O[C@@H]1CN(C)Cc1ccc(-c2ccccc2)cc1`, the cytotoxicity call was “inactive”.

Regarding `C[C@H]1CN([C@@H](C)CO)C(=O)Cc2cc(NS(=O)(=O)c3ccc(Cl)cc3)ccc2O[C@H]1CN(C)S(=O)(=O)c1cn(C)cn1`, the cytotoxicity call is “inactive”.

Turning to `Nc1ncnc2c1ncn2[C@@H]1O[C@H](COP(=O)(O)O)[C@@H](O)[C@H]1O`, the cytotoxicity call is “inactive”.

`COc1ccc(NC(=O)Nc2ccc3c(c2)C(=O)N([C@H](C)CO)C[C@H](C)[C@H](CN(C)Cc2ccc(Oc4ccccc4)cc2)O3)cc1`: the cytotoxicity call was “active”.

Regarding `C[C@H](CO)N1C[C@H](C)[C@H](CN(C)Cc2ccc(-c3ccccc3)cc2)Oc2ccc(NS(=O)(=O)c3ccccc3)cc2CC1=O`, the cytotoxicity call was “inactive”.

Turning to `Cc1ccc(S(=O)(=O)Nc2cccc3c2O[C@H](CN(C)CC2CC2)[C@H](C)CN([C@@H](C)CO)C3=O)cc1`, the cytotoxicity call is “inactive”.

Consider `Cc1noc(C)c1NC(=O)Nc1ccc2c(c1)C(=O)N([C@H](C)CO)C[C@@H](C)[C@@H](CN(C)Cc1ccccc1)OCCCC[C@@H](C)O2`, for which the cytotoxicity call was “inactive”.

Consider `C[C@@H]1CN([C@@H](C)CO)C(=O)c2cc(NC(=O)Nc3ccc(C(F)(F)F)cc3)ccc2O[C@@H]1CN(C)C(=O)Nc1ccccc1`, for which the cytotoxicity call was “active”.

As for `COc1ccc(CN(C)C[C@H]2OCCCC[C@@H](C)Oc3ccc(NS(=O)(=O)c4ccc(F)cc4)cc3C(=O)N([C@@H](C)CO)C[C@@H]2C)cc1`, the cytotoxicity call is “inactive”.

Consider `Cc1noc(C)c1NC(=O)Nc1ccc2c(c1)C(=O)N([C@@H](C)CO)C[C@H](C)[C@@H](CN(C)Cc1ccc(C(F)(F)F)cc1)O2`, for which the cytotoxicity call was “inactive”.

Take `CCO[C@@H]1OC(C(=O)N2CCOCC2)=C[C@H](c2coc3ccccc3c2=O)[C@H]1CCCOC(=O)NCCCCCC(=O)NO`: the cytotoxicity call was “inactive”.

Turning to `C[C@H]1CN([C@@H](C)CO)C(=O)Cc2cc(NC(=O)Nc3ccccc3)ccc2O[C@@H]1CN(C)Cc1ccc(C(F)(F)F)cc1`, the cytotoxicity call is “active”.

Regarding `COc1ccc(S(=O)(=O)Nc2ccc3c(c2)C(=O)N([C@H](C)CO)C[C@H](C)[C@H](CN(C)Cc2ccc(Cl)c(Cl)c2)O3)cc1`, the cytotoxicity call was “inactive”.

Regarding `C[C@H](CO)N1C[C@H](C)[C@@H](CN(C)S(=O)(=O)c2cn(C)cn2)Oc2c(NC(=O)C3CCOCC3)cccc2C1=O`, the cytotoxicity call is “inactive”.

Turning to `COC(=O)C1CCN(S(=O)(=O)c2c(C)n(C)c(=O)n(C)c2=O)CC1`, the cytotoxicity call is “inactive”.

As to `Cc1ccc(S(=O)(=O)N(C)C[C@@H]2OCCCC[C@H](C)Oc3ccc(NC(=O)Cc4ccccc4)cc3C(=O)N([C@@H](C)CO)C[C@H]2C)cc1`, the cytotoxicity call was “inactive”.

As for `Cc1nnnn1CC(=O)Nc1ccc(F)cc1`, the cytotoxicity call was “inactive”.

`C[C@H](CO)N1C[C@H](C)[C@H](CN(C)Cc2ccc(Cl)c(Cl)c2)Oc2c(NC(=O)Nc3ccc(F)cc3)cccc2C1=O`: the cytotoxicity call is “inactive”.

On to `C[C@@H]1CCCCO[C@H](CN(C)C(=O)NC2CCCCC2)[C@@H](C)CN([C@@H](C)CO)C(=O)c2cc(NC(=O)Nc3ccc(C(F)(F)F)cc3)ccc2O1`, for which the cytotoxicity call is “inactive”.

Consider `C[C@@H]1CN([C@H](C)CO)C(=O)c2cccc(NC(=O)Nc3ccc(F)cc3)c2O[C@@H]1CN(C)C(=O)Nc1ccc(C(F)(F)F)cc1`, for which the cytotoxicity call is “inactive”.

With `Cc1noc(C)c1NC(=O)N(C)C[C@H]1Oc2ccc(NS(C)(=O)=O)cc2CC(=O)N([C@H](C)CO)C[C@@H]1C`, the cytotoxicity call is “inactive”.

With `CC(C)/C(=N/O)c1ccccc1`, the cytotoxicity call is “inactive”.

In the case of `COc1ccc(NC(=O)N(C)C[C@H]2Oc3ccc(NS(C)(=O)=O)cc3C(=O)N([C@H](C)CO)C[C@H]2C)cc1`, the cytotoxicity call is “inactive”.
